Assay outcomes deposited in PubChem by The Scripps Research Institute Molecular Screening Center.
Hits are enriched below; roughly 3.5% of the tested compounds scored in any of these assays.
MITF primary – blocks human microphthalmia-associated transcription factor. AlphaScreen MITF homodimerization, bead proximity signal. inhibition, % at 2.6 µM. actives 0.91% (n = 650,000). AID 1259374; in the data active = inhibition above about 50%;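 note: 0% = vehicle wells with protein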
GPR151 activ – human GPR151 activation. PathHunter beta-arrestin GPR151 cells, luminescence. activation, % at 11.2 µM. actives 1% (n = 650,000). AID 1508602; in the data active = activation above about 4.9%;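 note: 0% = median of compound wells and 100% = cells with positive control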
Target sequence (Q8TDV0 whole entry, looked up): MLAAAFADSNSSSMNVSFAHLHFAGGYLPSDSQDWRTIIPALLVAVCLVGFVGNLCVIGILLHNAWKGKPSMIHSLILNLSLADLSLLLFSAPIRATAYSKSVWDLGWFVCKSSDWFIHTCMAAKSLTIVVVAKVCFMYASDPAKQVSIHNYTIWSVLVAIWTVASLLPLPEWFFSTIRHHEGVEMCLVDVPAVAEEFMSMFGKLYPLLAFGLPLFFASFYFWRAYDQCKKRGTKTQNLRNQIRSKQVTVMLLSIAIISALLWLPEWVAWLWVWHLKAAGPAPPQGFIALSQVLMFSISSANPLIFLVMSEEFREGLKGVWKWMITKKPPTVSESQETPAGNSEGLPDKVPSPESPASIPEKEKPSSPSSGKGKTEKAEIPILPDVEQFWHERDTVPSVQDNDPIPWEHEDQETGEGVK
FBW7 activator – activators of human E3 ligase FBW7; AlphaScreen FBW7–phospho-cyclin E peptide binding, activator screen; normalized activity (activation), % at 26.1 µM; actives 0.13% (n = 650,000); in the data active = normalized activity above about 1.9%;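 note: purified mutant Fbw7 with reduced substrate affinity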
TEAD-YAP block – TEAD-YAP interaction inhibition; HEK-TIYL cells, TEAD-Gal4/YAP UAS-luciferase luminescence; actives 1.4% (n = 640,000); inhibition, % at 9.12 µM; in the data active = inhibition above about 32%;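 note: 0% = median of test compound wells and 100% = reference inhibitor wells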
MITF inh conf – confirmation of human MITF inhibitors; AlphaScreen MITF homodimerization, biotin/His-MITF beads; AID 1259372; inhibition, % at 2.6 µM; shares compounds with MITF primary; actives 16% (n = 4,700);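 active = inhibition above a cutoff derived from the DMSO control wells, cut at about 28% in these data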;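 note: 0% = MITF dimer wells with DMSO only; inhibitors lower the bead chemiluminescence by keeping MITF from dimerizing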
AS interf DR – optically interferes with AlphaScreen signal in dose response; AlphaScreen optical interference counterscreen, cell-free; IC50, µM; shares compounds with MITF primary; AID 1259373; actives 6% (n = 480); call rule not given here
AlphaScreen intf2 – AlphaScreen optical interference, counter-screen; shares compounds with MITF primary; LysRS AlphaScreen counterscreen, signal interference, triplicate; inhibition, % at 2.6 µM; actives 7.6% (n = 4,700); AID 1259376;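 active = inhibition above a cutoff derived from the DMSO control wells, cut at about 30% in these data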
An asterisk follows results filed as active; . = not tested or not shown.

SMILES	MITF primary	GPR151 activ	FBW7 activator	TEAD-YAP block	MITF inh conf	AlphaScreen intf2	others
Cc1no[n+]([O-])c1COc1ccccc1C=C1C(=O)NC(=O)NC1=O	13	1	0	-3	.	.
CCOCCCNCC(=O)Nc1ccc(N2CCCC2)cc1	13	1	0	-51	.	.
CCOc1ccc(C2C(C(=O)OC3CCCC3)=C(C)NC3=C2C(=O)CC(C)(C)C3)cc1OC (stereo not given)	15	-1	0	0	.	.
COc1cc(NC(=O)c2nn3c(c2Cl)NC(c2cccs2)CC3C(F)(F)F)cc([N+](=O)[O-])c1 (stereo not given)	74*	0	0	-4	-5	-8
COc1ccc(CNC(=O)CCCn2c(SCC(=O)Nc3ccc(OC)cc3OC)nc3cc4c(cc3c2=O)OCO4)cc1	-7	2	0	3	.	.
CCOC(=O)C1CCCN(Cc2ccc(O)c3ncccc23)C1 (stereo not given)	78*	1	-2	8	82*	100*
CCN1CCN(CCCCOc2cccc(C(F)(F)F)c2)CC1	64*	0	0	10	7	7
CN1CCN(CCOCCOc2ccc(C(C)(C)C)cc2)CC1	65*	1	0	3	4	19
Fc1cccc(CN2CCN(Cc3ccccn3)CC2)c1	71*	0	0	-6	11	25
CC(=O)Oc1ccc(/C=C/c2ccc3cccc(OC(C)=O)c3n2)cc1[N+](=O)[O-]	21	-7	0	-7	.	.
Cc1ccc(OCCN(C)C)c([N+](=O)[O-])c1	51*	-1	0	-4	-3	7
CCCS(=O)(=O)N1CCN(Cc2nc3ccccc3[nH]2)CC1	67*	-1	0	-7	7	20
O=CN1CCN(C(=O)c2ccccc2Cl)CC1	10	1	0	-3	.	.
Cc1sc(NC(=O)c2cnccn2)nc1-c1ccc2c(c1)CCN2C(=O)C1CCCCC1	7	1	0	0	.	.
CC[C@H](C)[C@@H]1NC(=O)[C@H]2CN(C(=O)NC3CCCCC3)CCN2C1=O	74*	2	0	0	70*	-11	AS interf DR=>6.5
O=C(CNCC1CCCCC1)Nc1ccccc1N1CCOCC1	66*	0	0	-8	8	17
O=C(C1CCCN(Cc2ccco2)C1)N1CCCCCC1 (stereo not given)	54*	3	0	2	5	-2
Cc1cccc(N2C(=O)c3cccc(Cl)c3C2=O)c1	13	1	0	-3	.	.
Cc1ccc(/C=N/Nc2cccc(C(=O)O)c2)o1	59*	-7	0	12	9	-2
Cc1ccoc1C(=O)NCc1occc1C(=O)O	57*	-1	0	15	10	7
C/C(=N\Nc1nc(C)cc(C)n1)c1ccc(Cl)c(Cl)c1	0	0	0	-10	.	.
Cc1cccc(CN2CCN(CCCc3ccccc3)CC2)c1	69*	-2	0	3	-3	2
O=C(N/N=C/c1ccc(O)cc1O)c1ccc(NC(=O)c2ccccc2Cl)cc1	19	0	-1	15	.	.
COc1ccc(Cl)cc1NC(=O)CN1CCN(CC(=O)c2ccco2)CC1	53*	1	0	1	8	12
COc1ccc(S(=O)(=O)N2CCN(Cc3ccccc3)CC2)cc1Br	11	-1	0	6	.	.
SMILES	MITF primary	GPR151 activ	FBW7 activator	TEAD-YAP block	MITF inh conf	AlphaScreen intf2	others
COc1ccc(OCCn2cc(/C=C(\C#N)C(=O)NC3CC3)c3ccccc32)cc1	-7	0	0	15	.	.
Cc1ccc(Cn2nnc3c(=O)[nH]c(C4CCN(C(=O)c5ccco5)CC4)nc32)cc1	24	1	0	7	.	.
CCCN1CCN(C(=O)c2nn(-c3ccc(OCC)cc3)c(=O)c3ccccc23)CC1	0	1	0	4	.	.
O=C(CNCc1ccco1)NCc1ccc2c(c1)OCO2	67*	0	0	1	10	21
FC(F)(F)c1cc(-c2ccco2)nc2oc(OCc3ccncc3)nc12	-2	0	0	1	.	.
O=C(C1CCN(Cc2nc3ccccc3[nH]2)CC1)N1CCN(c2ccc(F)cc2)CC1	58*	-1	0	15	10	14
CN(CCc1ccccn1)Cc1ccc2c(c1)CN(Cc1cccs1)CCO2	20	0	0	6	.	.
O=C(c1ccccc1F)N1CCN(Cc2ccccc2[N+](=O)[O-])CC1	62*	0	0	-3	7	17
O=C(O)c1ccc2c(c1)C1C=CCC1C(C(=O)O)N2 (stereo not given)	25	0	-1	5	.	.
CCCOC(=O)c1c(NC(=O)/C=C/C(=O)O)sc2c1CCCCC2	-2	4	0	20	.	.
Cc1onc(-c2ccccc2)c1C(=O)NCC1Cc2cc(-c3cncnc3)cc(Cl)c2O1 (stereo not given)	6	1	0	-3	.	.
O=C(NCC1CCC2(CCN(Cc3ccccc3)CC2)O1)c1ccco1 (stereo not given)	4	1	0	5	.	.
COc1ccc(CN(C)CCc2ccccn2)cc1	83*	0	1	-10	-5	0
O=c1[nH]c2nc(-c3cccc4ncccc34)cnc2n1Cc1ccccn1	2	0	0	-6	.	.
COc1ccccc1COCC(O)CNCCCN1CCOCC1 (stereo not given)	62*	1	0	9	2	-1
O=C(COC(=O)c1cc2ccccc2oc1=O)Nc1ccccc1Br	-1	0	0	-50	.	.
COc1ccc(CN2CCC(N3CC(C)OC(C)C3)CC2)c(OC)c1OC (stereo not given)	65*	1	0	9	-2	2
COc1ccccc1CN1CCN(C2CCCCC2)CC1	70*	-1	0	-1	-5	-4
O=C(/C=C/c1ccccc1)NCc1ccc(Cl)cc1	52*	0	0	-2	4	-2
COc1cc(NS(=O)(=O)c2ccccc2)c(OC)cc1Cl	-4	1	0	3	.	.
Oc1ccc(N2CCN(CC(O)COCc3ccccc3Cl)CC2)cc1 (stereo not given)	56*	0	0	-3	6	23
OC[C@@H]1CCCN1c1ccnc2c(-c3cnn(Cc4ccccc4)c3)cnn12	11	1	0	-57	.	.
CCOc1cc(CN2CCN(S(C)(=O)=O)CC2)ccc1OC	55*	-1	0	-15	-9	-2
CCC(C)Nc1nc2c(S(=O)(=O)c3ccc(C)cc3)nnn2c2ccccc12 (stereo not given)	17	-1	0	-9	.	.
